{"source": "ChEMBL document CHEMBL4888484", "about": "“Replenishing the malaria drug discovery pipeline: Screening and hit evaluation of the MMV Hit Generation Library 1 (HGL1) against asexual blood stage Plasmodium falciparum ,using a nano luciferase reporter read-out” (2022)", "note": "Hit rate of the full screen: of about 4,800 compounds, about 420 (8.8%) showed an effect of 50% or more. For the sample, strong results were picked, then their nearest neighbours and some compounds at random."}
{"tested_on": "Plasmodium falciparum", "assay": "Confirmatory screen in NF54 nanoGlo assay, in single point, at 2uM, 72h", "type": "functional, Erythrocyte", "details": "timepoint 72 hour", "units": {"% Inhibition": "%"}}
{"molecule": "c1cc(CN2CCN(C3CCCCCC3)CC2)ccn1", "% Inhibition": -18}
{"molecule": "Cc1ccc(S(=O)(=O)N2CCN(C(=O)c3cc(C4CC4)nc4c3c(C)nn4C(C)C)CC2)cc1", "% Inhibition": -1}
{"molecule": "COc1ccccc1Nc1c(-c2cccs2)nc2ccccn12", "% Inhibition": -2}
{"molecule": "CC(C)n1nccc1N1C(=O)N[C@@H](CC(F)(F)F)C1=O", "% Inhibition": 0}
{"molecule": "CC(=O)c1cc(-c2cc(O)cc(CC[C@H]3CCCCN3)c2)ccc1O", "% Inhibition": 78}
{"molecule": "O=c1nc2n(nc1-c1ccccc1)C1(CCC1)Nc1ccccc1-2", "% Inhibition": 74}
{"molecule": "COc1ccc(C(=O)C[n+]2nc(CNc3ccc(Br)cc3)n3c2CCCCC3)cc1", "% Inhibition": 84}
{"molecule": "COc1nc(-c2cccc(C(=O)N3C[C@@H]4CC[C@H](C3)C(=O)N4)c2)ncc1F", "% Inhibition": 67}
{"molecule": "CCCOc1ccc(Nc2cc(C)nc3ccc(Cl)cc23)cc1", "% Inhibition": 42}
{"molecule": "CCOC(=O)c1ccc(N2CCN(Cc3ccccc3)CC2)c(NC(=O)COc2ccc(Cl)cc2C)c1", "% Inhibition": -4}
{"molecule": "COc1cccc(S(=O)(=O)N2CCCN(Cc3ccncc3)[C@H](c3ccccc3)CC(=O)NCC2)c1", "% Inhibition": 92}
{"molecule": "CCOC1CC2(CCN(Cc3cc(Cl)c(OC)cc3Cl)C2)C1", "note": "(configuration not stated)", "% Inhibition": 1}
{"molecule": "O=C(CNC(=O)OCc1ccccc1)Nc1ccc(F)cc1", "% Inhibition": -12}
{"molecule": "O=C(c1cncc(Br)c1)N1CC[C@H](c2nc(C3CCOCC3)no2)C1", "% Inhibition": -2}
{"molecule": "Cc1nn(C)cc1S(=O)(=O)N1CCC[C@@H]1CCc1ccccn1", "% Inhibition": -12}
{"molecule": "N#Cc1c(NC(=O)CN2CCC[C@@H]2CO)sc2c1CCCCC2", "% Inhibition": 1}
{"molecule": "CC(C)(C)OC(=O)Nc1cccc(N)n1", "% Inhibition": 1}
{"molecule": "O=C(NCc1ccccc1F)C1CCN(c2cncnc2N2CCCC2)CC1", "% Inhibition": 33}
{"molecule": "CCN1C(=O)C[C@H](C(=O)Nc2cnc3ccccc3c2)[C@H]1c1nccn1CC", "% Inhibition": 2}
{"molecule": "CCCN(CCC)CCN1C(=O)[C@@H]2C(C(=O)Nc3cc(Cl)cc(Cl)c3)[C@@H]3C=C[C@]2(O3)C1C(=O)NC1CCCCC1", "note": "(some centres not stated)", "% Inhibition": -3}
{"molecule": "C=CCN1CCN(c2nccn3nc(-c4ccc(Cl)cc4)cc23)CC1", "% Inhibition": -3}
{"molecule": "CCOC(=O)c1sc(NC)nc1C(F)(F)F", "% Inhibition": -19}
{"molecule": "CCN1CC(=O)N[C@H]2CN(C(=O)CCn3ccnc3C)CC[C@@H]2OCc2cccc(c2)Oc2cc(OC(C)C)cc(c2)C1=O", "% Inhibition": 9}
{"molecule": "Cc1cncc(C(=O)N2CC(n3cnnc3C)C2)c1", "% Inhibition": -19}
{"molecule": "COc1cc(NC(=O)c2cc(-c3cccc4ccccc34)[nH]n2)cc(OC)c1OC", "% Inhibition": 10}
{"molecule": "CC1(C)C(NCC(O)COc2ccc(F)c(F)c2)[C@@H]2CCC[C@@H]21", "note": "(some centres not stated)", "% Inhibition": 72}
{"molecule": "O=C(Nc1ccc(-c2nc3cnccc3o2)c(Cl)c1)c1sc2ccccc2c1Cl", "% Inhibition": -5}
{"molecule": "CN(C)c1c(F)c(F)c2cc3c(C(C)(C)C)nn(C)c3nc2c1F", "% Inhibition": 3}
{"molecule": "COc1ccc(CCNC(=O)c2cc3n(n2)CCN(Cc2cccc(F)c2)C3=O)cc1OC", "% Inhibition": 17}
{"molecule": "CC1(C)CN(C(=O)CN2CCOCC2=O)C2CCCC21", "note": "(configuration not stated)", "% Inhibition": -16}
{"molecule": "CCOc1cc(CNc2cccc3ccccc23)cc(Br)c1OCC(=O)NC(C)(C)C", "% Inhibition": 89}
{"molecule": "Cn1ccc(NC(=O)c2cccc3ccccc23)n1", "% Inhibition": -8}
{"molecule": "Cc1cnc(-n2cnnc2)c(-c2ccc(S(C)(=O)=O)cc2)c1", "% Inhibition": -3}
{"molecule": "CCN(CCO)S(=O)(=O)c1ccc2c(c1)CCO2", "% Inhibition": -7}
{"molecule": "C[C@H]1CCCN(C(=O)CNC(=O)Cc2ccccc2)CC1", "% Inhibition": -9}
{"molecule": "Cc1ccc(-c2nc3ncccn3c2Nc2ccc3c(c2)OCCO3)o1", "% Inhibition": -8}
{"molecule": "Cc1ccc2nc(C3CC3)cc(C(=O)N3C[C@@H](O)C[C@H]3CO)c2c1", "% Inhibition": -4}
{"molecule": "CCCn1nccc1C(=O)NCCCn1ncc2c(C)cccc21", "% Inhibition": -2}
{"molecule": "CN1CCc2ncnc(Nc3ccc4nc(N5CCCC5)sc4c3)c2C1", "% Inhibition": 2}
{"molecule": "COC(=O)c1nc2ccccc2c(-c2cn(-c3ccc(C(F)(F)F)cc3)nn2)c1C(=O)OC", "% Inhibition": 1}
{"molecule": "Cc1nn(C)cc1[C@@H]1CC(=O)Nc2c1cnn2C(C)(C)C", "% Inhibition": -14}
{"molecule": "CC1(C)CC(=O)C2(Cc3ccccc3N3CCN(Cc4ccccc4)C[C@H]32)C(=O)C1", "% Inhibition": 8}
{"molecule": "CCCn1c(C)ccc(-c2noc(CCCC(=O)N3CCOCC3)n2)c1=O", "% Inhibition": -3}
{"molecule": "Cn1c(-c2ccc(Br)cc2)cn2cc(-c3ccc(Cl)cc3)nc12", "% Inhibition": -5}
{"molecule": "O=C(NCCc1c(Cl)cccc1Cl)[C@@H]1CCCc2[nH]cnc21", "% Inhibition": -2}
{"molecule": "CC(C)c1nc(C(=O)Nc2ccccc2CN2CCNC2=O)cs1", "% Inhibition": 3}
{"molecule": "Cn1n[n+](CCCCC(Cl)(Cl)Cl)c2ccccc21", "% Inhibition": 53}
{"molecule": "CCn1c(=O)c(N2CCN(C(=O)Nc3cccc(C(F)(F)F)c3)CC2)nc2ccccc21", "% Inhibition": -2}
{"molecule": "O=C(O)c1cc(N2CCC(Cc3ccccc3)CC2)ccc1NC(=O)C1CCC1", "% Inhibition": -14}
{"molecule": "Cc1cc(C(=O)Nc2ccc(Br)c(C)n2)no1", "% Inhibition": -12}
{"molecule": "Cc1ccc(/N=C(/Nc2ccc(Br)cc2)c2cc(C(C)(C)C)c(O)c(C(C)(C)C)c2)cc1", "% Inhibition": -15}
{"molecule": "C[C@@H]1CN(C[C@@H]2CN(CCOCc3ccccc3)C[C@@H]2CO)C[C@H](C)O1", "% Inhibition": -5}
{"molecule": "CC(=O)N1CCC(Nc2ccc3c(c2)CCC(=O)N3)CC1", "% Inhibition": -17}
{"molecule": "O=C(Nc1cc(N2CCCS2(=O)=O)ccc1O)c1cccc(Oc2cccc(C(F)(F)F)c2)c1", "% Inhibition": 100}
{"molecule": "Cn1c(-c2ccccc2)cn2cc(-c3ccc(F)cc3)nc12", "% Inhibition": 1}
{"molecule": "COC(=O)Nc1nc(-c2ccccc2)c(-c2nc3ccccc3c(=O)n2-c2ccc(OC)cc2)s1", "% Inhibition": 5}
{"molecule": "CCCc1noc([C@H](C)OC(=O)c2cc[nH]n2)n1", "% Inhibition": -7}
{"molecule": "C[C@](O)(CNC(=O)Cn1nc2ccccn2c1=O)c1cccs1", "% Inhibition": -1}
{"molecule": "CC1CC1NC(=O)C(NS(C)(=O)=O)C(C)(C)C", "note": "(configuration not stated)", "% Inhibition": 8}
{"molecule": "COc1ccc(-n2ncc(Oc3cccc(C)c3)c(Nc3cccc(C(=O)NCc4ccc(F)cc4)c3)c2=O)cc1", "% Inhibition": 50}
{"molecule": "O=C(CCC(=O)Nc1cccnc1)NCc1ccc2c(c1)OCO2", "% Inhibition": -2}
{"molecule": "O=C(Cc1ccccc1)Nc1cccc2c1C(=O)N(c1ccccc1)C2=O", "% Inhibition": -14}
{"molecule": "O=C(c1nc(-c2cccs2)cs1)N1CCN(c2ccccc2)CC1", "% Inhibition": -15}
{"molecule": "CCN(CC(=O)Nc1ccccc1OC)C(=O)c1ccc(S(=O)(=O)N2CCOCC2)cc1", "% Inhibition": 10}
{"molecule": "CCc1nnc2ccc(S(=O)(=O)Nc3ccc(F)c(F)c3)cn12", "% Inhibition": -6}
{"molecule": "Cc1coc(-c2cc(NC(=O)N(CCO)CC(F)F)ccc2C)n1", "% Inhibition": -5}
{"molecule": "Cc1cc(S(=O)(=O)NC[C@H]2CCCCN2)sc1C", "% Inhibition": -9}
{"molecule": "Cc1ccc(S(=O)(=O)Nc2c(S(=O)(=O)c3ccccc3)c3nc4ccccc4nc3n2CCc2ccccc2)cc1", "% Inhibition": 97}
{"molecule": "COc1ccc([C@@H]2CN(S(=O)(=O)c3ccc(OC)cc3)CCN2C)cc1", "% Inhibition": 1}
{"molecule": "Cc1nc2c(Oc3ccccc3)cccc2c2c1CCN2c1ccc(OC(F)(F)F)cc1", "% Inhibition": -17}
{"molecule": "CCCC(=O)Nc1ccc(N2CCN(CC(=O)N(CC)CC)CC2)cc1C(=O)O", "% Inhibition": -2}
{"molecule": "Clc1ccc(-c2onc3c2CCCC3)cc1", "% Inhibition": 2}
{"molecule": "Cc1ccc(Cn2c(=O)c(C(=O)NCc3ccc4c(c3)OCO4)nn(-c3ccc(C(C)C)cc3)c2=O)cc1", "% Inhibition": 64}
{"molecule": "Cc1cc(F)ccc1NC(=O)Cn1nc(C2CC2)c2c(C(F)F)cc(=O)[nH]c21", "% Inhibition": -4}
{"molecule": "CC(C)[C@@H]1CN(C(=O)c2ccncc2)c2ccccc2N1", "% Inhibition": -7}
{"molecule": "Cc1oc(-c2ccn[nH]2)cc1S(=O)(=O)Nc1cccc(Cl)c1", "% Inhibition": 52}
{"molecule": "Cc1c(-c2nn(-c3nc(C4CC4)cc(C(F)(F)F)n3)c(-c3cnn(C)c3C)c2Cl)cnn1C", "% Inhibition": 69}
{"molecule": "CN(C)c1noc(CN2CCc3ccc(F)cc3C2)n1", "% Inhibition": 25}
{"molecule": "COC(=O)c1ncn(CNC2(c3ccc(Cl)cc3)CCCC2)n1", "% Inhibition": 6}
{"molecule": "COc1nc(N2[C@@H]3CC[C@H]2C[C@@H](OC)C3)ncc1F", "% Inhibition": 62}
{"molecule": "O=C(OCC(=O)N1CCN(Cc2ccccc2)CC1)c1nccc2ccccc12", "% Inhibition": 1}
{"molecule": "NC(=NCc1cccc2cccnc12)N1CCN(c2nccs2)CC1", "% Inhibition": 57}
{"molecule": "Cc1nc(N)nc(C)c1C(=O)Nc1ccc(Nc2ncccn2)cc1", "% Inhibition": 46}
{"molecule": "Cc1ccc([C@@H]2c3cccn3CCCN2Cc2cccs2)cc1C", "% Inhibition": 10}
{"molecule": "O=C(Nc1cc(NC(=O)c2ccc(F)cc2)cc(Oc2cccnc2)c1)c1ccc(F)cc1", "% Inhibition": -1}
{"molecule": "Clc1cccc(CNCCCNc2ccncc2)c1Cl", "% Inhibition": 71}
{"molecule": "CC(C)N(CCCNC(=O)c1cnn2c3c(cnc12)CCCCCC3)Cc1ccccc1", "% Inhibition": 0}
{"molecule": "O=C(CCCc1ccccc1)Nc1cc(C2CC2)nn1-c1nc(-c2ccccc2)cc(=O)[nH]1", "% Inhibition": 48}
{"molecule": "COc1ccc(NC(=O)c2nc(Nc3ccccc3)c3ccccc3n2)cc1", "% Inhibition": 17}
{"molecule": "Cc1cc(C(=O)N[C@@H](C)CO)c(C)n1-c1nccs1", "% Inhibition": -19}
{"molecule": "COc1ccc(C2=Nc3ccc(S(=O)(=O)N4CCOCC4)cc3S(=O)(=O)N2)cc1", "% Inhibition": -10}
{"molecule": "COc1ccc2c(c1)CN(c1nnc(C3CC3)o1)CC2", "% Inhibition": 7}
{"molecule": "COc1cccc(-c2cc(C(=O)Nc3cc(Cl)ccc3C)c3c(C)nn(C)c3n2)c1", "% Inhibition": -15}
{"molecule": "Cc1ccc(OCc2cccc(-c3nc4c5cn[nH]c5ncn4n3)c2)c(C)c1", "% Inhibition": -7}
{"molecule": "Cn1c(N2CCN(Cc3ccc4c(c3)OCO4)CC2)cc(=O)n(C)c1=O", "% Inhibition": -12}
{"molecule": "Cc1ccc(CC[C@H]2Nc3ccccc3C(c3ccccc3)(c3ccccc3)O2)o1", "% Inhibition": 74}
{"molecule": "COc1cc2c(cc1OC)C(Nc1cc(C)ccc1C)=NC(C)(C)C2", "% Inhibition": -7}
{"molecule": "Clc1ccc(Cn2cc(CNCCCn3ccnc3)c3ccccc32)c(Cl)c1", "% Inhibition": 98}
{"molecule": "Cc1nn2c(C(F)F)cc(-c3ccc4c(c3)OCO4)nc2c1Cl", "% Inhibition": -5}
{"molecule": "c1cc(-c2cn3c(COc4ccc5c(c4)OCO5)nnc3s2)ccn1", "% Inhibition": 3}
{"molecule": "Cc1cc(C(=O)N[C@@H](C)c2nc(-c3cccnc3)cs2)cc(O)n1", "% Inhibition": 53}
{"molecule": "NC(=O)C(=O)Nc1ccccc1C(F)(F)F", "% Inhibition": -8}
